Assay outcomes: PubChem BioAssay, Broad Institute
PD-1 reverse act = activators reversing PD-1 mediated T-cell inhibition; primary human CD4 T cells, PD-L1 beads, CellTiter-Glo 96 h; activation, % (test concentration not listed); 29,000 tested, under 10 active; AID 2316; call rule not given here
NOMO-1 viab = STK33 inhibitor candidate reducing NOMO-1 cell viability. NOMO-1 AML viability, CellTiter-Glo luminescence, 72 h. inhibition, % (test concentration not listed). hit rate 7.5% among 37,000. AID 2330; in the data active = inhibition above about 80%
YB-1 expression = YB-1 expression inhibition; U2OS, qRT-PCR YB-1 vs CDIP delta delta Cp, 16 h; active compounds read high; zero = DMSO, each unit about twofold; delta delta Cp (YB-1 minus CDIP) (test concentration not listed); hit rate 0.37% among 30,000; AID 434959;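 active = delta delta Cp rounded down to an integer at or above 3, about 3 SD of DMSO wells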;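 also: higher means less YB-1 transcript or more CDIP transcript relative to DMSO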
MITF inh = blocks MITF activity | TRPM1 promoter luciferase, luminescence, 24 h | inhibition, % (concentration not given with the values) | hit rate 0.28% among 37,000 | AID 2240; in the data active = inhibition above about 85%;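 also: human melanocyte line stably carrying TRPM1 promoter luciferase reporter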
U2OS ROS induce = cancer cell ROS induction; U2OS ROS induction, H2DCF-DA fluorescence; ROS induction (% of piperlongumine), % at 10 µM; hit rate 2% among 46,000; AID 624156; in the data active = ROS induction above about 79%, passing the limit was not always enough
Of the large screens only hits and unclear results are named; the others gave an inactive call. Many of the other results were omitted from the sample, so hits are more common in it than they were.

C[C@@H]1CN([C@@H](C)CO)C(=O)c2cc(NC(=O)Cc3ccccc3)ccc2O[C@@H]1CN(C)C(=O)Nc1ccc(C(F)(F)F)cc1	U2OS ROS induce 94
CC(C)NC(=O)N(C)C[C@H]1Oc2ccc(NC(=O)Nc3ccc(C(F)(F)F)cc3)cc2CC(=O)N([C@@H](C)CO)C[C@H]1C	NOMO-1 viab 114
COC(=O)CCCCCCC(=O)N/N=C/c1cccc(C(=O)O)c1	none (no result: PD-1 reverse act, NOMO-1 viab, MITF inh)
C[C@@H]1CN([C@H](C)CO)C(=O)Cc2cc(NC(=O)Nc3ccc(F)cc3)ccc2O[C@H]1CN(C)Cc1ccc(Cl)c(Cl)c1	NOMO-1 viab 94
C[C@@H]1CN([C@@H](C)CO)C(=O)c2cccc(NS(=O)(=O)c3ccc(Cl)cc3)c2O[C@@H]1CN(C)S(=O)(=O)c1cccs1	NOMO-1 viab 84.8
C[C@@H]1CN([C@@H](C)CO)C(=O)c2cccc(NC(=O)CCCCCC(=O)Nc3ccccc3N)c2O[C@H]1CN(C)C(=O)Nc1ccc(F)cc1	none
Cc1cc2ncc(-c3ccn(S(=O)(=O)c4ccc(Cl)cc4)c3)nc2cc1C	none (no result: PD-1 reverse act, NOMO-1 viab, YB-1 expression, MITF inh)
Cc1[nH]c(=S)[nH]c(=O)c1Cc1ccc(C(=O)O)o1	none (no result: YB-1 expression)
COC(=O)COc1ccc(C2NC(=S)NC(C)=C2C(=O)OC)cc1 (configuration not stated)	NOMO-1 viab 89 (no result: PD-1 reverse act, YB-1 expression, U2OS ROS induce)
O=C(Oc1ccc2cc(OC(=O)c3ccccc3)ccc2c1)c1ccccc1	none
Cc1ccc(S(=O)(=O)Nc2ccc3c(c2)CC(=O)N([C@H](C)CO)C[C@@H](C)[C@@H](CN(C)S(C)(=O)=O)O3)cc1	none
C[C@H](CO)N1C[C@H](C)[C@H](CN(C)CC2CCCCC2)Oc2c(NC(=O)c3ccc(-c4nccs4)cc3)cccc2C1=O	none
COc1cc(C(=O)Nc2ccc(Oc3ncnc4sc(C)c(C)c34)cc2)cc(OC)c1OC	U2OS ROS induce 104 (no result: YB-1 expression)
Cn1c(SCC(=O)n2c3c(c4ccccc42)CCCC3)nnc1-c1ccccc1	none (no result: YB-1 expression)
Nc1cccc(-c2cc3c(Oc4cccc(O)c4)ncnc3[nH]2)c1	NOMO-1 viab 91
O=[N+]([O-])c1ccc(N2CCN(S(=O)(=O)c3ccc(F)cc3)CC2)cc1NCc1cccnc1	U2OS ROS induce 136 (no result: YB-1 expression)
COC(=O)CN(c1cc([N+](=O)[O-])ccc1OC)S(C)(=O)=O	NOMO-1 viab 99.7 (no result: PD-1 reverse act, YB-1 expression, U2OS ROS induce)
CC(C)CCNC(=O)Cc1ccc(-n2c(=S)[nH]c3ccccc3c2=O)cc1	none (no result: PD-1 reverse act, NOMO-1 viab, YB-1 expression, MITF inh)
C[C@@H]1CN([C@H](C)CO)C(=O)c2cccc(NC(=O)Nc3ccc(F)cc3)c2O[C@@H]1CN(C)Cc1ccc(-c2ccccc2)cc1	NOMO-1 viab 82
CCOC(=O)c1c(NC(=O)c2nn(CC)cc2Br)c(C#N)nn1-c1ccccc1	U2OS ROS induce 125.1 (no result: YB-1 expression)
C[C@@H]1CN([C@@H](C)CO)C(=O)c2cc(NC(=O)Nc3cccc4ccccc34)ccc2O[C@@H]1CN(C)Cc1ccc(C(F)(F)F)cc1	NOMO-1 viab 106
C[C@@H]1CCCCO[C@H](CN(C)Cc2ccc(C(=O)Nc3ccccc3N)cc2)[C@@H](C)CN([C@H](C)CO)C(=O)c2cc(NS(C)(=O)=O)ccc2O1	none
C[C@@H]1CCCCO[C@H](CN(C)CC2CCCCC2)[C@@H](C)CN([C@H](C)CO)C(=O)c2cc(NC(=O)CCCCCC(=O)Nc3ccccc3N)ccc2O1	NOMO-1 viab inconclusive
Cc1ccc(N(C(C)C(=O)Nc2ccccc2F)S(C)(=O)=O)cc1 (configuration not stated)	none (no result: YB-1 expression, U2OS ROS induce)
C[C@H](CO)N1C[C@H](C)[C@H](CN(C)Cc2ccc(Oc3ccccc3)cc2)Oc2ccc(NC(=O)Nc3cccc4ccccc34)cc2C1=O	NOMO-1 viab 113
Cc1nn(-c2ccccc2)c(Cl)c1C1N(Cc2ccccc2)CCN1Cc1ccccc1	none (no result: PD-1 reverse act, NOMO-1 viab, YB-1 expression, MITF inh)
COc1ccc(Cc2nccc3cc(OC)c(OC)cc23)cc1OC	none
CCOC(=O)c1sc2ncn3c(-c4ccc(C)cc4)nnc3c2c1C	U2OS ROS induce 197.9 (no result: PD-1 reverse act, NOMO-1 viab, YB-1 expression, MITF inh)
C[C@@H]1CN([C@H](C)CO)C(=O)Cc2cc(NC(=O)Nc3cccc4ccccc34)ccc2O[C@@H]1CN(C)Cc1ccccc1	NOMO-1 viab 88
C[C@H](CO)N1C[C@H](C)[C@H](CN(C)Cc2ccc(C(=O)O)cc2)Oc2ccc(NC(=O)Nc3ccc(C(F)(F)F)cc3)cc2CC1=O	none
COc1ccc(C(=O)NC(c2ccccc2)c2ccccc2)cc1	none
